# In PubChem BioAssay (Tox21):
# Where “and” joins values, the source holds several entries; their conditions need not be identical. Equal entries are not always repeated. Results filed as inconclusive are left out. Entries that show only a call come without a potency. A structure can be active in one record and inactive in another. Calls of active or inactive are those of the source. Unless noted, calls follow the shape of the dose curve; as a rule, active = well fitted curve in the direction sought with a large enough effect in the repeat runs; inconclusive = weak or mixed curves; inactive = no such curve, though single readings can be large; an effect the other way counts as inactive or inconclusive.
# Columns and labels:
# [1] = qHTS assay for small molecules that induce genotoxicity in human embryonic kidney cells expressing luciferase-tagged ATAD5 (AID 651632); also: nearly all actives have a fitted effect of over 15% in size; also: potency is read from the fitted curve at half-maximal effect
# Outline: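 Cells were seeded at 2,000 per well, dosed with compound, and incubated 16 hr at 37C in 5% CO2. Luciferase activity was then quantified after a 30 min room-temperature incubation with Amplite.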
# [2] = qHTS assay for small molecule agonists of the p53 signaling pathway - cell viability (AID 651633; calls by dose curve; also: nearly all actives have a fitted effect of over 30% in size; also: potency is read from the fitted curve at half-maximal effect)
# Outline: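 p53RE-bla cells, seeded at 4,000 per well and rested 5 h at 37 C/5% CO2, received compounds in DMSO for 16 h at 37 C. CellTiter-Glo was then added, and luminescence was read after 30 min at room temperature to gauge cytotoxicity.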
# [3] = qHTS assay for small molecules that induce genotoxicity in human embryonic kidney cells expressing luciferase-tagged ATAD5 - cell viability (AID 651634; calls by dose curve; also: nearly all actives have a fitted effect of over 25% in size; also: potency is read from the fitted curve at half-maximal effect)
# Outline: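 Cells (HEK293T, luciferase-tagged ATAD5) are seeded at 2,000 per well, dosed with compound or DMSO vehicle, and incubated 15.5 hr at 37C and 5% CO2. CellTiter-Fluor is added for 30 min before fluorescence is measured.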
# [4] = qHTS assay for small molecule disruptors of the mitochondrial membrane potential - cell viability (AID 720634; calls by dose curve; also: nearly all actives have a fitted effect of over 20% in size; also: potency is read from the fitted curve at half-maximal effect)
# Outline: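 Cytotoxicity was measured by ATP quantitation in HepG2 wells that had first been treated with compound for 1 hr and stained with m-MPI dye; CellTiter-Glo incubation was 30 min at room temperature.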
# [5] = qHTS assay to test for compound auto fluorescence at 590 nm (red) in HepG2 cells (AID 720674)
# Outline: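 Compound auto-fluorescence is scored relative to Rose Bengal sodium, measured at 540/590 nm in live HepG2 cultures after 1 hr compound contact (37 C, 5% CO2).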
# [6] = qHTS assay to test for compound auto fluorescence at 460 nm (blue) in HEK293 cells (AID 720678)
# Outline: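 HEK293 cells (2,000 per well, medium with 10% dialyzed FBS) attached for 4-5 hr at 37C, then received compound and stood overnight at 37C, 5% CO2. Blue fluorescence was read at Ex/Em 405/460 nm and expressed relative to triamterene.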
# [7] = qHTS assay to test for compound auto fluorescence at 535 nm (green) in HEK293 cells (AID 720680)
# [8] = qHTS assay to test for compound auto fluorescence at 535 nm (green) in HEK293 cell free culture (AID 720682)
# Outline: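 Each library compound, or DMSO control, is added by pintool to medium alone, comprising DMEM and 10% FBS. Emission at 535 nm following 485 nm excitation is quantified against fluorescein.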
# [9] = qHTS assay to test for compound auto fluorescence at 590 nm (red) in HEK293 cell free culture (AID 720683)
# Outline: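 Tox21 10K library compounds were pinned into cell-free DMEM with 10% FBS and fluorescence was read at excitation 540 nm. Activity is expressed as Rose Bengal sodium equivalency.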
# [10] = qHTS assay to test for compound auto fluorescence at 460 nm (blue) in HepG2 cell free culture (AID 720685)
# Outline: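 Cell-free plates of MEM plus 10% FBS received 23 nL compound or DMSO vehicle; blue-channel (405/460 nm) intensity scored against triamterene as reference fluorophore.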
# [11] = qHTS assay to test for compound auto fluorescence at 460 nm (blue) in HepG2 cells (AID 720687)
# Outline: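 Cells (2,000/well in MEM with 10% FBS) attached overnight at 37 C, then were exposed to compound or DMSO for 1 hr at 37 C, 5% CO2. Fluorescence read at Ex/Em 405/460 nm, expressed as triamterene-equivalent signal.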
# [12] = qHTS assay for identifying genotoxic compounds that show differential cytotoxicity against isogenic chicken DT40 cell lines with known DNA damage response pathways - wild type cell line (AID 743012); also: nearly all actives have a fitted effect of over 60% in size; also: potency is read from the fitted curve at half-maximal effect
# Outline: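 Cytotoxicity in repair-proficient parental chicken DT40 cells serves as the comparator for Rad54/Ku70- and Rev3-deficient lines. Cells were exposed to compounds for 40 h at 37 C/5% CO2, and ATP-based luminescence (CellTiter-Glo) measured viability.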
# [13] = qHTS assay to identify small molecule antagonists of the androgen receptor (AR) signaling pathway - cell viability counter screen (AID 743033; also: nearly all actives have a fitted effect of over 45% in size; also: potency is read from the fitted curve at half-maximal effect)
# [14] = tested on: thyroid hormone receptor (rat, GH3 cells); experiment: qHTS assay to identify small molecule agonists of the thyroid receptor (TR) signaling pathway (AID 743066; calls by dose curve)
# [15] = qHTS assay to identify small molecule antagonists of the estrogen receptor alpha (ER-alpha) signaling pathway - cell viability counter screen (AID 743074; calls by dose curve;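 also: HEK293 cells carrying ER-alpha-UAS-bla reporter stimulated with 17beta-estradiol; nearly all actives have a fitted effect of over 45% in size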; also: potency is read from the fitted curve at half-maximal effect)
# [16] = qHTS assay to identify small molecule antagonists of the estrogen receptor alpha (ER-alpha) signaling pathway using the BG1 cell line - cell viability counter screen (AID 743081);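 also: compound given together with 17beta-estradiol as the ER stimulus; series mostly up to about 70 µM; nearly all actives have a fitted effect of over 45% in size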
# Aromatase (Homo sapiens) = Aromatase (Homo sapiens) (UniProt P11511); experiment: qHTS assay to identify aromatase inhibitors (AID 743083); also: nearly all actives have a fitted effect of over 55% in size; also: potency is read from the fitted curve at half-maximal effect
# Chain of Aromatase (Homo sapiens) (P11511 whole entry, looked up): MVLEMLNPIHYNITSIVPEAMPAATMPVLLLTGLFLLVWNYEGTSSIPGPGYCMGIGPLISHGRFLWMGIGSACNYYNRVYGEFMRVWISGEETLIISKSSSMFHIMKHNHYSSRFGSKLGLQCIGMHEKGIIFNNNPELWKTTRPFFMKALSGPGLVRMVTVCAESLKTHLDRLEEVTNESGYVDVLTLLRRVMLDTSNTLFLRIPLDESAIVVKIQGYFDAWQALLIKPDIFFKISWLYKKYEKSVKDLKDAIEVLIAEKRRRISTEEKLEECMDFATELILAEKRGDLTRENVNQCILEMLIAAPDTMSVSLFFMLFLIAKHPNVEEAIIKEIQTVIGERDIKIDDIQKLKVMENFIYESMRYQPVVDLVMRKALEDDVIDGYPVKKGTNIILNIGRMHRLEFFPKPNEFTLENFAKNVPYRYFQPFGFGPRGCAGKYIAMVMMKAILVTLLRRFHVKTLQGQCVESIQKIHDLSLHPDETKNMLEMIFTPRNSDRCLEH
# [17] = qHTS assay to identify aromatase inhibitors - cell viability counter screen (AID 743084);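 also: cells stimulated with testosterone during compound exposure; nearly all actives have a fitted effect of over 55% in size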; also: potency is read from the fitted curve at half-maximal effect
# [18] = qHTS assay to identify small molecule that activate the aryl hydrocarbon receptor (AhR) signaling pathway - cell viability counter screen (AID 743086); also: nearly all actives have a fitted effect of over 45% in size; also: potency is read from the fitted curve at half-maximal effect
# Outline: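 HepG2-AhR-luc (HG2L7.5c1) cells, 4000/well, were preincubated 5 h at 37C, exposed to compound in qHTS format for 24 hr at 37C, then given CellTiter-Fluor for 30 min; viability was read as fluorescence in the reporter wells.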
# [19] = qHTS assay to identify small molecule phospholipidosis (PLD) inducers (AID 1259344; active = well fitted curve in the direction sought with a large enough effect; an effect the other way counts as inactive or inconclusive)
# Outline: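 Cells (HepG2, 900 per well) attach for 4 h, receive LipidTOX Red and compound together, incubate 24 h at 37 C, are fixed 30 min with paraformaldehyde/Hoechst, then imaged at one site per well.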
Compound,Potency [1],Potency [2],Potency [3],Potency [4],outcome [5],Potency [6],Potency [7],Potency [8],outcome [9],Potency [10],Potency [11],Potency [12],Potency [13],Potency [14],Potency [15],Potency [16],Potency (Aromatase (Homo sapiens)),Potency [17],Potency [18],Potency [19]
c1csc(C2(N3CCCCC3)CCCCC2)c1,inactive,inactive,inactive,inactive,inactive,inactive,inactive,inactive,inactive,inactive,inactive,inactive,inactive,inactive,inactive,inactive,inactive,inactive,inactive,inactive
Oc1cc[c]([Hg][Cl])cc1,4.22 µM (active) and 8.41 µM (active),9.44 µM (active) and 16.8 µM (active),11.9 µM (active) and 13.3 µM (active),16.8 µM (active),inactive,inactive,inactive,inactive,inactive,inactive,inactive,422 nM (active) and 596 nM (active),7.56 µM (active) and 19 µM (active),,21.3 µM (active) and inactive,inactive,6.68 µM (active) and 13.3 µM (active),6.68 µM (active) and 11.9 µM (active),13.3 µM (active),inactive
CCNC(C)Cc1cccc(C(F)(F)F)c1 (centres undefined),inactive,inactive,inactive,inactive,inactive,inactive,inactive,inactive,inactive,inactive,inactive,inactive,inactive,inactive,inactive,inactive,inactive,inactive,inactive,inactive
CC(=O)OO,inactive,inactive,inactive,inactive,inactive,inactive,inactive,inactive,inactive,inactive,inactive,inactive,inactive,inactive,inactive,inactive,inactive,inactive,inactive,inactive
CC(C)(O)[C@@H]1[C@H]2OC(=O)[C@@H]1[C@]1(O)C[C@H]3O[C@]34C(=O)O[C@H]2[C@]14C,inactive,inactive,inactive,inactive,inactive,inactive,inactive,inactive,inactive,inactive,inactive,inactive,inactive,inactive,inactive,inactive,,,inactive,inactive
COc1ccc2c3c1O[C@H]1C(=O)CC[C@H]4[C@@H](C2)N(C)CC[C@]314,inactive,inactive,inactive,inactive,inactive,inactive,inactive,inactive,inactive,inactive,inactive,inactive,inactive,inactive,,inactive,inactive,inactive,inactive,inactive
[S]=[Sb](=[S])[S][Sb](=[S])=[S],inactive,inactive,inactive,inactive,inactive,inactive,inactive,inactive,inactive,inactive,inactive,,inactive,inactive,inactive,inactive,inactive,inactive,inactive,inactive
C[C@@H](Cc1ccccc1)N(C)C,inactive,inactive,inactive,inactive,inactive,inactive,inactive,inactive,inactive,inactive,inactive,inactive,inactive,inactive,inactive,inactive,inactive,inactive,inactive,inactive
CCN(CC)C(=O)N[C@H]1C[C@@H]2c3cccc4[nH]cc(c34)C[C@H]2N(C)C1,inactive,inactive,inactive,inactive,inactive,inactive,inactive,inactive,inactive,inactive,inactive,29.8 µM (active),inactive,inactive,inactive,inactive,inactive,inactive,inactive,inactive
CCC1(c2ccccc2)C(=O)NC(=O)N(C(=O)c2ccccc2)C1=O (centres undefined),inactive,inactive,inactive,inactive,inactive,inactive,inactive,inactive,inactive,inactive,inactive,inactive,inactive,inactive,inactive,,inactive,inactive,inactive,inactive
CCON=O,inactive,inactive,inactive,inactive,inactive,inactive,inactive,inactive,inactive,inactive,inactive,inactive,inactive,inactive,inactive,inactive,inactive,inactive,inactive,inactive
CN[C@H]1C[C@@H](N)[C@H](O)[C@@H](O[C@@H]2O[C@H](CO)[C@H](O)[C@@H]3OC4(O[C@H]23)O[C@H](C(N)CO)[C@H](O)[C@H](O)[C@H]4O)[C@@H]1O (some centres undefined),inactive,inactive,inactive,inactive,inactive,inactive,inactive,inactive,inactive,inactive,inactive,inactive,inactive,inactive,inactive,inactive,inactive,inactive,inactive,inactive
